This is a sample that favours compounds with a hit; in the whole collection about 4.4% have one here.
D1 agonist – activates the human D1 dopamine receptor | P21728 | activation, % at 2 µM | AID 504660 | HEK293 T-REx D1 cells, calcium flux, agonist mode | 360,000 tested, 1% active
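Tetracycline-induced HEK293 TREx D1 cells, force-coupled to calcium signalling, were dye-loaded with a no-wash calcium kit. Compound was pin-added after a 10 s baseline. Fluorescence was read kinetically at 1 cycle/s for 180 s, with calcium rises flagged as agonism.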
TRHR ag – agonists of human TRH receptor | P34981 | TRHR cells, calcium flux fluo-8, FDSS agonist mode | activation, % at 2 µM | 360,000 tested, 0.18% active
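TRHR-expressing cells, plated overnight in medium with 10% serum, were loaded with fluo-8 calcium dye at room temperature. After a 10 s baseline, library compound was pin-added and calcium release was recorded kinetically (ex 480/em 530) as agonist response.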
D1 antagonist – human D1 dopamine receptor antagonism | P21728 | HEK293 TREx D1 cells, calcium flux, dopamine EC80; hits give low values | activity change, negative = inhibition, % at 10 µM | 360,000 tested, 3.2% active; in the data active means activity change below about -30%
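Tetracycline-induced HEK293 Trex D1 cells, force-coupled to calcium, dye-loaded; compounds added and read 180 s, then EC80 dopamine added and calcium flux tracked kinetically another 180 s.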
USP1-UAF1 inh – USP1/UAF1 (human) deubiquitinase inhibition; O94782; recombinant USP1/UAF1, Ub-Rhodamine cleavage fluorescence; 390,000 tested, 0.23% active; Potency, µM (series often up to 57.1 µM), hits mostly inhibitors; active means well fitted inhibition curve with a large enough effect; inconclusive means small, poorly fitted or top-dose-only effect; inactive means no such curve, though single readings can be large or run the other way; further: nearly all actives have a fitted effect of over 60% in size
Target sequence (O94782 whole entry, looked up): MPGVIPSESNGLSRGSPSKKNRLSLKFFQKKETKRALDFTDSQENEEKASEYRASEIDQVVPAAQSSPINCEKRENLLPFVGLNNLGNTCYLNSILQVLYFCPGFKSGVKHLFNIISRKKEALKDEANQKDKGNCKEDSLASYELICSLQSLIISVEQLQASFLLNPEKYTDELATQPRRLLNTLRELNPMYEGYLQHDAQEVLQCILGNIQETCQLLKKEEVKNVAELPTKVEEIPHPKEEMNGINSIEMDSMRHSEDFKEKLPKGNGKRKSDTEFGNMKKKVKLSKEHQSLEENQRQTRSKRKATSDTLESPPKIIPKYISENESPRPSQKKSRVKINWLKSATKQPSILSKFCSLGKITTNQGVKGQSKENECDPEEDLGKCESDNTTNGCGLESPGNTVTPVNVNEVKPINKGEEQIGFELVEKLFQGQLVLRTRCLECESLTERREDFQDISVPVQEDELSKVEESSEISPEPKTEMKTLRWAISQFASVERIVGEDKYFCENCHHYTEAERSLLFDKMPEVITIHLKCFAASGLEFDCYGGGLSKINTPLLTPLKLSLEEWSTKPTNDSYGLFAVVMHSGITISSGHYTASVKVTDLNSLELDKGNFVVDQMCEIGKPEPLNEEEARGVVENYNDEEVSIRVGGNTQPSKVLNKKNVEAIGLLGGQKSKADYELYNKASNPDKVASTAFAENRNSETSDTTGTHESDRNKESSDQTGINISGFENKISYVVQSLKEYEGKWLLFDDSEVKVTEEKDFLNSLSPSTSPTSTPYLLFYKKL
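High-throughput fluorogenic screen: 1nM USP1/UAF1 complex, Ub-Rho substrate 150nM final, 50mM HEPES pH 7.8 with 0.5mM EDTA, 0.1 mg/ml BSA, 1mM TCEP and 0.01% Tween-20.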
TRHR enhancer – TRH receptor (human) allosteric enhancement; P34981; TRHR cells, fluo-8 calcium fluorescence, EC20 TRH enhancement; enhancement, % at 2 µM; 360,000 tested, 0.66% active; in the data active means enhancement above about 30%
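Enhancer read-out: after compound pinning and an initial kinetic agonist-mode read, an EC20 of TRH (10 nM final) was injected and fluo-8 calcium signal (Ex 480/Em 530) followed at 1 s/cycle for 100 cycles in TRHR-expressing cells.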
D1 potentiator – enhances dopamine response at the human D1 receptor | HEK293 TREx D1 cells, calcium flux, dopamine EC20 potentiation | potentiation, % at 10 µM | 360,000 tested, 0.036% active | AID 504651; in the data active means potentiation above about 30%
Hits are given with their value; 0 = inactive; ? = inconclusive; - = not tested or not shown; ! = a repeat was not active. Unless noted, no stated cut-off is given here; in the data, active means activation above about 30%; inactive means the rest.

SMILES	D1 agonist	TRHR ag	D1 antagonist	USP1-UAF1 inh	TRHR enhancer	D1 potentiator
O=C(O)CN1C(=O)/C(=C\c2cn(CC(=O)N3CCOCC3)c3ccccc23)SC1=S	31.7	0	0	?	0	0
CCCN(c1ccc(C(C)C)cc1)S(=O)(=O)c1ccc2c(c1)n(C)c(=O)c(=O)n2C	0	0	0	0	0	0
COc1ccc(Br)cc1CNC(=O)CN1CCSc2ccccc21	0	0	0	0	0	0
COc1ccccc1NC(=O)C1CCCN(c2ncnc3onc(-c4ccc(F)cc4)c23)C1 (centres undefined)	0	0	0	0	0	0
O=C(CSC(=S)N1CCSCC1)c1ccccc1	0	0	0	0	0	0
Cc1ccc(NC(=O)CCCn2c(=O)c3cccn3c3ccccc32)cc1C	0	0	0	0	0	0
O=S(=O)(Nc1cc(Cl)ccc1-n1cncn1)c1ccc(F)cc1	0	0	0	0	0	0
Fc1ccc(Nc2nc(-c3ccncc3)cs2)cc1	0	0	-52	0	0	0
O=C(OCC(=O)N1CCN(C(=O)c2ccco2)CC1)c1ccc(S(=O)(=O)N2CCCCC2)cc1	0	0	-57	0	0	0
COc1ccccc1CC(=O)N(Cc1ccccc1)c1cccc(C)c1	0	0	-31	0	0	0
CCN(Cc1cccs1)C(=O)CN1C(=O)NC2(CCCc3ccccc32)C1=O (centres undefined)	0	0	0	0	0	0
O=S(=O)(c1ccc(Cl)cc1)N1CCN(c2nc(-c3cccc(Br)c3)nc3ccccc23)CC1	0	0	0	-	0	0
Cc1ccc(C(=O)Nc2cccc(C(=O)OCc3cc(=O)n4c5c(sc4n3)CCCC5)c2)cc1	0	0	0	0	0	0
Cc1c(C(=O)NCCSCc2ccccc2Cl)cccc1[N+](=O)[O-]	0	0	0	0	0	0
O=[N+]([O-])c1ccccc1N/N=C/c1ccccc1	0	0	0	0	0	0
COc1cc2[nH]c(=O)n(Cc3ccc(C(=O)N4CCN(c5cccc(C)c5C)CC4)cc3)c(=O)c2cc1OC	0	0	0	0	0	0
NC(=O)C1CCN(C(=O)c2cc3n(n2)C(C(F)(F)F)CC(c2ccco2)N3)CC1 (centres undefined)	0	0	-40	0	0	0
COc1cccc(/C=C2\SC(=S)N(CCC(=O)N3CCCCC3CCO)C2=O)c1 (centres undefined)	0	0	-31	0	0	0
O=C(Nc1ccccc1O)c1cc(S(=O)(=O)N2CCCC2)ccc1Cl	0	0	0	0	0	0
COc1ccccc1CCNC(=O)Cc1ccc(NC(=O)N2CCSc3ncccc32)cc1	0	0	0	0	0	0
Cn1c(CNC(=O)CSc2nc(-c3ccccc3F)nc3cc(=O)[nH]n23)nc2ccccc21	0	0	-58	0	0	0
O=c1c2cc3c(cc2[nH]c(=S)n1C1CCN(Cc2ccccc2)CC1)OCO3	0	0	-31.8	0	0	0
O=C(NCc1ccco1)c1ccc2snnc2c1	0	0	0	0	32	0
C/C(=N\NC(=S)NCCc1ccccc1)c1ccc(O)cc1O	0	0	-39	0	0	-
Cc1ccc(Cl)cc1NC(=O)CCc1c(C)nc2c3cccnc3nn2c1C	0	0	0	0	0	0
SMILES	D1 agonist	TRHR ag	D1 antagonist	USP1-UAF1 inh	TRHR enhancer	D1 potentiator
CN(Cc1cccs1)C(=O)c1cc(S(=O)(=O)N2CCOCC2)ccc1N1CCCC1	0	0	-31.4	0	0	0
COc1ccc(OC)c(NC(=O)Nc2cccc(Cn3cccn3)c2)c1	0	0	-36	?	0	0
CCN(CC(=O)Nc1c(F)cccc1F)C(=O)Cc1c[nH]c2ccccc12	-	-	-	0	-	-
O=C(NCc1ccccc1)c1ccc(Cn2c(=O)c3cccn3c3cccnc32)cc1	0	0	0	0	0	0
O=C1CCN2C=Nc3cccc4ccc1c2c34	170.3	136.2	0	28.2µM	0	0
CCn1c(=O)cc(OCC(=O)Nc2cc(OC)c(OC)c(OC)c2)c2ccccc21	0	0	0	0	0	0
COc1ccc(/C=C/C(=O)OCC(=O)c2ccc(S(=O)(=O)N3CCCCC3)cc2)cc1OC	0	0	-55	0	0	0
CC(=O)c1cccc(NC(=O)c2oc(=O)c3ccccc3c2-c2ccccc2)c1	0	0	-43	0	0	0
O=C(NCc1noc2ccccc12)Nc1ccc(F)cc1F	0	0	0	0	0	0
CCCn1nc(C(=O)NC2CCCC2)c2ccccc2c1=O	-	-	-	0	-	-
COc1ccc(Cc2nc3ccc(C(=O)N(C)CCCN4CCOCC4)cc3o2)cc1	0	0	-49	?	0	0
CC(=O)N1c2ccc(S(=O)(=O)NCCC(=O)NC3CCCCCC3)cc2CC1C (centres undefined)	0	0	0	0	0	0
COc1nnc(-c2ccc(N3CCCCC3)c(NC(=O)c3ccccc3)c2)c2ccccc12	0	0	0	0	0	0
Clc1cc(Br)ccc1OCCCNCc1ccccc1	55	0	0	0	0	0
CCN(CC)C(=O)c1ccc(-c2nnc(Nc3ccc(O)cc3)c3ccccc23)cc1	0	0	0	0	0	43.1
O=c1cc(-c2ccccc2)[nH]n1-c1nc2ccccc2s1	0	0	-36	0	0	0
CCOC(=O)c1c(NC(=S)NNS(=O)(=O)c2ccc(Br)cc2)sc2c1CCCCC2	0	0	-33	0	0	0
CCN(CC)c1ccc(NC(=O)C2COc3ccc(OC)cc3C2)c(C)c1 (centres undefined)	0	0	0	0	0	0
Cc1[nH]c2ccccc2c1C(=O)C(=O)N1CCN(c2cccc(Cl)c2)CC1	0	0	-37.8	0	0	0
COCCNC(=O)CSc1nc(-c2ccccc2C)nc2c1c(=O)n(C)c(=O)n2C	0	0	0	0	0	0
Clc1ccc(N/N=C/c2ccncc2)cc1Cl	0	0	-34.2	0	0	0
Cc1cc(C(=O)OCC(=O)NCCc2ccccc2)c2ccccc2n1	0	0	0	0	0	-
N#C/C(=N\O)c1nc2ccccc2s1	0	0	0	0	32	0
CC(C)OC(=O)CSc1nc2ncc(Cl)cc2[nH]1	0	0	-30	0	0	0

From PubChem BioAssay
